Screening data deposited in PubChem by National Center for Advancing Translational Sciences (NCATS).
Shown is part of a subset that was picked to be rich in hits.
VACV mCherry inh = vaccinia inhibition (mCherry reporter); Vaccinia virus mCherry reporter infection, fluorescence; Potency, µM (doses to about 36.5 µM), inactives show at the top dose activity change, negative = inhibition, usual class: inhibitors; 310,000 compounds, 0.63% hits; AID 720579; calls by dose curve; tested in A549 cells; note: potency is the fitted concentration of half-maximal effect; % is set by controls: 0 for no effect and ±100 for the full control effect; nearly all actives have a fitted effect of over 35% in size
Cycloheximide cs = affects cycloheximide protein synthesis inhibition readout, counter-screen; 300,000 compounds, 12% hits; cell reporter, cycloheximide protein synthesis inhibition counterscreen; max response, %; in the data active = max response mostly above about 13%, no sharp cut-off; inactive = mostly below about 14%; note: read at 38.3 µM for the half of the compounds with a filed dose; 0% is about no effect
Marburg entry inh = blocks Marburg virus binding to or entry into cells; Potency, µM (titrated, usually from 37.8 µM), for inactives: at the highest dose activity change, negative = inhibition, usual class: inhibitors; Marburg virus pseudotyped entry inhibition, cell reporter; 300,000 compounds, 1.8% hits; calls by dose curve; tested in HEK293 cells; note: potency is the fitted concentration of half-maximal effect; % is set by controls: 0 for no effect and ±100 for the full control effect
Shiga inhibitor = Shiga toxin inhibition; Vero cells, Shiga toxin protein synthesis inhibition reporter; inhibition, % at 38.7 µM; 290,000 compounds, 9.2% hits; AID 2315; in the data active = inhibition mostly above about 28%, no sharp cut-off; inactive = mostly below about 43%; note: 0% is about no effect
Vaccinia Venus = vaccinia inhibition (Venus reporter). Potency, µM (doses to about 36.5 µM), inactives show at the top dose activity change, negative = inhibition, usual class: inhibitors. Vaccinia virus Venus reporter expression, fluorescence. AID 720580. 330,000 compounds, 0.46% hits; calls by dose curve; tested in A549 cells; note: potency is the fitted concentration of half-maximal effect; % is set by controls: 0 for no effect and ±100 for the full control effect; nearly all actives have a fitted effect of over 30% in size
LASV entry inh = inhibitors of Lassa virus binding or cell entry; Lassa virus pseudotype entry inhibition, cell reporter; Potency, µM (series often up to 37.9 µM), without a hit: top-dose activity change, negative = inhibition, usual class: inhibitors; AID 540256; 300,000 compounds, 1.2% hits; calls by dose curve; tested in HEK293 cells; note: potency is the fitted concentration of half-maximal effect; % is set by controls: 0 for no effect and ±100 for the full control effect; nearly all actives have a fitted effect of over 50% in size
Starred values were filed as active, the others as inactive; i = inactive; ? = inconclusive; . = not tested or not shown; + = active, no number; [ ] = dose if it differs, or a comment.

SMILES	VACV mCherry inh	Cycloheximide cs	Marburg entry inh	Shiga inhibitor	Vaccinia Venus	LASV entry inh
Cc1ccc(-n2c(CCC(=O)O)ccc2-c2cccs2)cc1	-8.9%	25.1*	?	97.2*	2.2%	8.7%[14.3 µM]
CCOc1ccc(CNc2ccc3c(c2)nc(C)n3C)cc1	.	25.3*	?	+	-12.0%	-18.6%
CCOC(=O)C1CCN(C(c2ccccc2OC)c2c(O)cc(C)n(CCOC)c2=O)CC1 (configuration not stated)	-13.0%	.	.	.	-8.6%	-7.5%[46.1 µM]
O=C(CSc1ccsc1[N+](=O)[O-])NCc1ccccc1	-29.9%	43.8*	?	111.7*	-13.6%	.
Cc1ccc(C)c(N(CC(=O)Nc2cc(Cl)ccc2Oc2ccccc2)S(C)(=O)=O)c1	.	-3.6	12.6µM*	-10.1	?	?
CCCCCC(=O)N1C[C@H](n2cc(-c3ccc(F)cc3)nn2)[C@@H](O)C[C@H]1c1ccc(C)cc1	.	.	.	.	.	2.7%[46.1 µM]
CN1c2ccccc2C(C)(C)C12C=Nc1c(ccc3ccccc13)O2 (configuration not stated)	-17.0%	27.1*	-1.0%	99.4*	2.2%	1.8%
Cc1ncc2c(c1CNC(=O)CN1CCCCC1)CCN(C(=O)c1ccc(F)cc1Cl)C2	-7.8%	.	.	.	-6.8%	.
Cc1cc(C)c(NC(=O)CSc2nc(C)cc(C)c2C#N)c(C)c1	-4.7%	.	1.3%[46.1 µM]	.	-7.5%	2.8%[46.1 µM]
Brc1ccc(-c2ncc(-c3ccccc3)cn2)cc1	.	45.8*	?	135.9*	-6.3%	?
Oc1c(C(Nc2ccccn2)c2ccccn2)ccc2cccnc12 (configuration not stated)	?	-3.8	?	-13.2	10µM*	?
CCSc1nnc(-c2ccncc2)o1	.	3.9	14.1%	17.1	.	3.0%
COc1cc(Cl)c(C)cc1NC(=O)c1ccccc1NC(=O)CN1CCN(C(C)=O)CC1	i	.	.	.	-3.2%	.
Cc1nc(/N=C\c2ccc(N(C)C)cc2)sc1C	-11.6%	.	.	.	1.7%	.
CCOC(=O)c1c(S(=O)(=O)N2CCC(C(=O)N3CCN(c4cc(C)ccc4C)CC3)CC2)c(C)n(C)c1C	i	.	.	.	-17.1%	-21.5%[46.1 µM]
C=CCOC(=O)C1=C(C)OC(N)=C(C#N)[C@@]12C(=O)N(CN1CCOCC1)c1ccccc12	.	.	16.5%[46.1 µM]	.	.	.
COc1ccc(NS(=O)(=O)c2ccc(C)c(C(=O)N(C)Cc3ccc(C)cc3)c2)cc1	?	.	?	.	-17.8%	11.2µM*
Cc1c(C(=O)NCCCN2CCCC2=O)oc2c(Cl)cccc12	-6.5%	.	?	.	-6.5%	?
COc1cccc(-c2c(C(=O)O)cc(O)c3ccc(OC)cc23)c1	-0.9%	.	-18.9%[46.1 µM]	.	-2.8%	-12.8%[46.1 µM]
COc1ccc2cc3c(N)c(C(=O)NCc4ccco4)sc3nc2c1	.	11.2	?	41.7*	.	-26.4%
c1ccc(Nc2nc3ccccc3o2)cc1	i	33.2*	-24.6%	119.3*	-9.3%	44.9%[14.3 µM]
CN(Cc1cn(Cc2ccccc2)nn1)C1CN(Cc2cn(Cc3ccccc3)nn2)S(=O)(=O)C1 (configuration not stated)	-1.4%	.	.	.	-0.5%	.
Cc1cccc(NC(=O)c2n[nH]c([N+](=O)[O-])c2Br)c1C	i	21.5*	?	67.3*	-9.4%	?
Cc1ccc(NC(=O)Cn2ncn3c(cc4ccccc43)c2=O)cc1C	-12.4%	.	12.6µM*	.	-11.1%	.
Nc1nc2ccccc2n1C(=O)c1ccccc1	.	2.5	.	-14.2	.	.
SMILES	VACV mCherry inh	Cycloheximide cs	Marburg entry inh	Shiga inhibitor	Vaccinia Venus	LASV entry inh
COc1ccccc1C(=O)C1CCCN(C(=O)Nc2ccccc2F)C1 (configuration not stated)	i	27.9*	?	73.2*	-17.2%	-8.8%[46.1 µM]
Cc1ccc(S(=O)(=O)CCC(=O)Nc2ccc(OC(F)(F)F)cc2)cc1	-9.1%	.	.	.	-3.8%	5.7%[46.1 µM]
COc1ccc(O)c(/C=N/N2CCOCC2)c1	-17.9%	40.7*	22.7%[46.1 µM]	98.7*	-9.7%	-3.2%
CC(C)CN1CCN(Cc2cnc(-c3ccc(Cl)cc3)nc2)CC1CCO (configuration not stated)	.	13.2*	.	110.6	.	.
O=C(O)c1cccc(Nc2ncnc3c2cnn3-c2ccccc2)c1	.	35.1*	-17.9%	105.8*	-17.4%	?
COc1cccc(N=Nc2c(N)[nH]n3c(=O)c4c(nc23)CCCC4)c1	?	-2.4	?	-15.5	?	?
CC1CCCCN1C(=O)c1ccc2c(c1)N(Cc1ccc(F)cc1)C(=O)c1ccccc1S2(=O)=O (configuration not stated)	-11.1%	.	-2.4%[46.1 µM]	.	-7.2%	?
O=C(CSc1nc2ccccc2s1)N/N=C/c1cc([N+](=O)[O-])ccc1O	?	16.9*	-12.5%[46.1 µM]	39.8*	0.4%	-19.3%[46.1 µM]
CC(C)CN(C(=O)c1ccc([N+](=O)[O-])s1)c1c(N)n(Cc2ccccc2)c(=O)[nH]c1=O	20µM*	.	-18.7%	.	?	3.0%
COc1ccc(C(=O)Nc2ccc3ccccc3n2)c(OC)c1OC	.	50.8*	.	74.0*	.	.
CC(C)NS(=O)(=O)c1ccc(OCC(=O)NCc2ccccc2)cc1	.	10.9	-20.1%	-1.7	-16.8%	10.9%
CC1CCN(C(=O)Cn2ncc3c4ccccc4n(C)c3c2=O)CC1	6.1%	0.8	2.1%[46.1 µM]	21.4	-16.6%	13.4%
COc1ccc(C(=O)Sc2ccc(Cl)cc2)cc1OC	.	8.3	16.6%	11.9	-13.3%	-8.5%
COc1ccccc1NC(=O)c1ccc(Br)o1	-23.4%	13.7*	-1.6%	31.3	-6.5%	-0.8%
Cc1cn2c(=O)cc(COC(=O)c3cccc(NC(=O)COc4ccccc4Cl)c3)nc2s1	-8.0%[7.34 µM]	.	.	.	-5.7%[7.34 µM]	29.4%[46.1 µM]
NC(=O)N/N=C/c1ccc(-c2ccc([N+](=O)[O-])cc2)o1	.	25.1*	-0.2%	24.9	.	.
COc1ccc(C(c2nnnn2CCc2ccccc2)N2CCN(C3CCCC3)CC2)cc1 (configuration not stated)	-20.3%	42.0*	?	60.2*	-14.6%	?
CCOC(=O)c1cc2ccc3ccccc3c2s1	-21.9%	47.9*	1.4%	74.8*	-20.9%	?
O=C(Nc1ccccc1-c1ccccc1)c1ccc(=O)[nH]n1	-11.0%	46.1*	-6.8%	83.0*	-11.5%	9.9%
O=C(NCCCN1CCC(Cc2ccccc2)CC1)C1CC(=O)N(C2CCCCCC2)C1 (configuration not stated)	-16.4%	5.1	14.1µM*	12.7	-14.9%	-12.1%
COc1cccc(C(=O)O/N=C(\N)Cc2ccc(Cl)cc2)c1	i	14.2	-15.8%	18.6	-5.8%	-6.1%
Nc1nc(Nc2cccc(F)c2)nc(NCc2ccco2)c1[N+](=O)[O-]	?	12.5*	?	35.9	?	?
O=C(CSc1nc2ncc(Cl)cc2[nH]1)c1ccc2c(c1)OCO2	-3.8%[7.34 µM]	-1.7	12.3%[46.1 µM]	5.9	-5.2%[7.34 µM]	?
CCNC(=S)Nc1sc2c(c1C#N)CCC(C)C2 (configuration not stated)	-25.2%	8.6	?	20.9	-23.1%	4.9%
COc1cc(NC(=O)Cc2ccccc2)nc(OC)n1	.	-0.9	.	30.9	.	.
O=C(O)c1cccc(N/N=C/c2ccc(OC(F)(F)F)cc2)c1	?	77.1*	?	137.7*	-17.3%	?
CC(C)c1ccc(Nc2ccc(C(=O)O)cc2[N+](=O)[O-])cc1	-17.7%	19.3*	-0.9%	42.8	-11.6%	?
